Source: the supplement of paper PMC6555819

How the values were obtained:
Experiment in all cases: PBM binding z-score (relative to random genomic background probes); higher = stronger binding; sequences stand for … in GC…GCGATTGACAGCGTAGAATGAAGG
[1] = tested on: FXR:RXRa (NR concentration 270 nM, RXRa partner concentration 90 nM)
How it was run: (§1)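 Each nuclear receptor dimer, without ligand, was incubated for 1 h on custom Agilent 4×180K protein-binding microarrays. Binding was detected with antibodies against each partner (one per run), and scanned fluorescence was regression-normalized. The binding z-scores are referenced to random human genomic background probes.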

[2] = tested on: LXRa:RXRa (NR concentration 270 nM, RXRa partner concentration 90 nM)
How it was run: as §1

[3] = tested on: LXRa homodimer (NR concentration 270 nM)
How it was run: as §1

[4] = tested on: LXRb:RXRa (NR concentration 270 nM, RXRa partner concentration 90 nM)
How it was run: as §1

[5] = tested on: LXRb homodimer (NR concentration 270 nM)
How it was run: as §1

[6] = tested on: PPARa:RXRa (NR concentration 270 nM, RXRa partner concentration 90 nM)
How it was run: as §1

[7] = tested on: PPARg:RXRa (NR concentration 180 nM, RXRa partner concentration 90 nM)
How it was run: as §1

[8] = tested on: PPARg:RXRa 270nM:90nM, anti-RXR (NR concentration 270 nM, RXRa partner concentration 90 nM)
How it was run: as §1

[9] = tested on: PPARg:RXRa 30nM:10nM, anti-RXR (NR concentration 30 nM, RXRa partner concentration 10 nM)
How it was run: as §1

[10] = tested on: PPARg:RXRa 90nM:30nM, anti-RXR (NR concentration 90 nM, RXRa partner concentration 30 nM)
How it was run: as §1

Sequence	PBM binding z-score [1]	PBM binding z-score [2]	PBM binding z-score [3]	PBM binding z-score [4]	PBM binding z-score [5]	PBM binding z-score [6]	PBM binding z-score [7]	PBM binding z-score [8]	PBM binding z-score [9]	PBM binding z-score [10]
GCTGCTAGGTCAGGTTGTTCAGCTAACGGGTACG	1.07	0.82	-0.00729	0.433	-0.427	1.29	0.414	1.18	-0.403	0.471
AGAACGAGGGGAATGAGTTGATAGCACGGGTGGC	-0.0217	-0.0133	-0.00891	-0.228	0.0514	0.192	0.861	-0.0385	-0.193	-0.152
AGCCAAAGTTCAGGACGAGGTAACGTAAAGCACG	4.33	3.71	1.39	1.94	0.134	3.22	3.24	3.54	0.828	2.74
CCGACCGGGGCAAGGTTACCATAACGCACAGCCA	0.591	1.02	-0.0287	0.604	-0.88	1.3	1.3	1.18	-0.0517	0.495
CCGACTGGTGCAGAAAGGTTACCATACCATCCGG	0.086	0.429	-0.181	0.491	-0.9	1.73	0.848	1.18	-0.313	0.336
GCGACTGGGGCAAAGCAGATTACCATAAGGTTGG	-0.443	-0.606	-0.499	-0.352	-0.97	0.454	1.36	0.951	0.202	0.481
TTACCAAGGTGAGCTGAGGTCGTTGACCCAACTC	2.54	2.48	-0.484	1.43	-0.784	2.06	0.441	0.96	-0.036	0.348
ACTATTAGTTGAGCCGAGGGCAACCGATAGGTTG	0.981	0.0811	-0.117	-0.118	0.161	0.302	0.401	-0.167	-0.144	-0.0304
GCCCGGAGGACAAGGTCAGAGCTTTGTCCGTAGA	1.63	1.41	-0.287	1.05	-1.25	1.98	-0.107	0.592	-0.793	-0.158
TCTTGTAGATCAGCAGGTTCAGAAAGCTGGCCAA	-0.19	0.323	-0.435	0.265	-0.738	0.609	-0.665	1.1	2.02	1.52
AGAATGAGGTTATCAAGATCAGGGAATTGCGGTC	1.64	1.37	0.0557	1.14	-0.163	2.8	1.6	2.08	0.462	1.29
ACTAGCAGGCCAAGATTGGGTCACTCAAACAAAG	-0.0447	-0.288	-0.493	0.338	-0.861	1.33	0.272	0.402	-0.526	-0.361
CCTCGGAGGACAACAGGCGGTCAGAGCTGCCAGA	-0.211	-0.0211	0.394	-0.76	-1.15	-0.468	-0.327	-0.898	-0.775	-1.03
GCTAGTTGGTCAGTTAAAGGTCACACACCGGTCG	3.58	4.58	5.75	3.98	0.905	4.23	3.18	5.17	3.67	4.95
ATCTCTAGGTAACAAGTTCAGTGGAAGAGAGGAC	0.589	0.744	0.58	0.666	0.823	1.47	1.7	1.79	0.967	1.71
TCTAGTTGGTCAAGGAGGTCACACACGACGGGTA	3.04	3.16	1.88	3.23	0.53	3.73	2.59	3.56	3.6	3.39
CGAACTAGGTCATCCAGGACAGAGAATACATTGA	4.18	2.74	0.462	2.08	0.0984	4.79	7.72	6.45	3.83	5.81
AGTCAATGTTCATCTAGGTAACGTAAGATATGCT	-0.0895	-0.35	-0.229	-0.0742	-0.311	0.296	0.881	-0.0872	-0.0799	-0.00272
CAAACTAGGTCACGAATGGTCAAAGTCGAATGAC	4.48	5.29	0.845	3.46	0.546	5.82	9.24	7.45	5.7	7.36
GCTATTAGTAGAAAGGGCAACCGAATGATTCTCG	-0.219	0.182	-0.00158	0.187	-0.195	1.42	2.17	3.71	1.81	3.54
AGTCAATGTTCAGGACGAGGTAACGTAAAGCACG	-0.0403	-0.35	-0.0733	-0.154	-0.516	-0.141	0.531	-0.297	0.071	-0.0574
TCTATTAGTCGATTAGGGCAACCGAAACAGCGGA	0.523	0.509	0.385	0.608	0.293	0.759	0.292	2.12	3.61	2.99
CGAACTAGGTCATTCAGGACAGTGAATACATTGA	4.37	2.73	0.67	2.11	0.253	4.49	7.24	6	3.42	5.66
AGTCTAAGTTCAGGACGAGGTAACGTAAAGCACG	1.61	1.56	0.288	0.821	-0.194	1.82	0.831	0.749	0.345	0.385
